Growth inhibition, inhibition and outcome data for 20 molecules are collected here from PubChem BioAssay.

A short description of test [1]: antimalarial activity against Dd2 strain (AID 2302;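 active = growth inhibition above 50% at the single 2 µM test dose, taken to imply half-maximal potency below 2 µM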;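 also: 0% = DMSO untreated growth and 100% = chloroquine plus artemisinin killed control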). As to conditions: P. falciparum Dd2 in RBCs, LDH growth readout, 72 h; at 2 µM; stronger effect = higher value.
Test [2] can be described thus: human hepatoma cell viability loss – ATP luminescence, cytotoxicity control for P. falciparum antimalarial project, primary screen (AID 2303;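 active = inhibition above 50%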;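 also: 0% = DMSO wells and 100% = digitonin-killed cells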). To be noted: HepG2 viability, 24-48 h, at 10 µM, stronger effect = higher value.
Test [3] addresses L-lactate dehydrogenase (Plasmodium falciparum (isolate CDC / Honduras)) (UniProt Q27743). The experiment in a line: PfLDH activity inhibition – cell lysate, 3D7 strain, counter-screen for P. falciparum growth inhibition project (AID 2304).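 Also: 0% = vehicle and 100% = reference inhibitor.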 As to conditions: P. falciparum 3D7 crude extract, LDH APAD/NBT absorbance; at 2 µM; stronger effect = higher value. (In general: The purpose of a counterscreen is to sort out artefacts and off-target activity.)

Test [4] is described as follows: inhibition of 3D7 malaria parasite growth – strain 3D7 (AID 2306).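 Also: 0% = DMSO wells and 100% = chloroquine plus artemisinin control wells.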 As to conditions: P. falciparum 3D7 erythrocytic growth, LDH absorbance, 72 h; at 2 µM; stronger effect = higher value.
Test [5] has as its target Calcium-dependent protein kinase 1 (Plasmodium falciparum (isolate 3D7)) (UniProt P62344). Kind of test: PfCDPK1 kinase inhibitors, biochemical, TCAMS library (AID 1159585; cut-off not given, nearly all actives have IC50 up to about 0.98 µM;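 also: inhibitors leave more ATP so luminescence rises with inhibition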). As to conditions: recombinant PfCDPK1, Kinase-Glo ATP depletion luminescence. (In general: In Kinase-Glo more light means more ATP remaining.)
The target in test [6] is Plasmodium falciparum protein kinase 6 (PK6, PF3D7_1337100) (UniProt Q8IDW1). The experiment in a line: PfPK6 kinase inhibitors, biochemical, TCAMS library (AID 1159586). To be noted: recombinant PfPK6, Kinase-Glo ATP depletion luminescence.
For test [7], the target named is Protein kinase 7 (PK7), Plasmodium falciparum 3D7 (PF3D7_0213400) (UniProt Q7YTF7). Kind of test: inhibition of Plasmodium PK7 catalytic activity – biochemical, TCAMS antimalarial set, Kinase-Glo luminescence (AID 1159587). To be noted: recombinant PfPK7, Kinase-Glo ATP depletion luminescence.
Test [8] concerns the target Calcium-dependent protein kinase 4 (Plasmodium falciparum (isolate 3D7)) (UniProt Q8IBS5). The experiment in a line: PfCDPK4 kinase inhibitors, biochemical, TCAMS library (AID 1159588; cut-off not given, nearly all actives have IC50 up to about 0.91 µM). As to conditions: recombinant PfCDPK4, Kinase-Glo ATP depletion luminescence.

Values without a mark were called inactive. For some of these results: Measured potencies and affinities stand elsewhere. Active and inactive are the calls of the source. Unless noted, no rule for the calls is given here.

As usually defined, the inhibition is the drop in the measured response relative to a control, in per cent.

Sequence of Calcium-dependent protein kinase 4 (Plasmodium falciparum (isolate 3D7)) (Q8IBS5 whole entry, looked up): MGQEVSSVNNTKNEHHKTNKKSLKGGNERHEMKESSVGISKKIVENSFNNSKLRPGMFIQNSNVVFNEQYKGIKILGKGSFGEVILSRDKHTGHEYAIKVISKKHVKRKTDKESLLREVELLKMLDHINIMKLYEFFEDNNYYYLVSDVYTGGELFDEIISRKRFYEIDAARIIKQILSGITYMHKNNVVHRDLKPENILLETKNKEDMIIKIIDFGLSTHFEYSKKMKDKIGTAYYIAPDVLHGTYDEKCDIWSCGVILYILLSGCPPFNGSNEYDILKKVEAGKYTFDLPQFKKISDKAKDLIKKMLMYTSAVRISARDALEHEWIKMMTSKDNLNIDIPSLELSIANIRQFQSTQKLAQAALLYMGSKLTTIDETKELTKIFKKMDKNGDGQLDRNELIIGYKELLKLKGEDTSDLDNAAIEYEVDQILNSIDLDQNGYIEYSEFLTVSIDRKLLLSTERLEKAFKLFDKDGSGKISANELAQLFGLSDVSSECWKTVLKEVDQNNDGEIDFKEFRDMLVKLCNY
Sequence of Plasmodium falciparum protein kinase 6 (PK6, PF3D7_1337100) (Q8IDW1 1-305): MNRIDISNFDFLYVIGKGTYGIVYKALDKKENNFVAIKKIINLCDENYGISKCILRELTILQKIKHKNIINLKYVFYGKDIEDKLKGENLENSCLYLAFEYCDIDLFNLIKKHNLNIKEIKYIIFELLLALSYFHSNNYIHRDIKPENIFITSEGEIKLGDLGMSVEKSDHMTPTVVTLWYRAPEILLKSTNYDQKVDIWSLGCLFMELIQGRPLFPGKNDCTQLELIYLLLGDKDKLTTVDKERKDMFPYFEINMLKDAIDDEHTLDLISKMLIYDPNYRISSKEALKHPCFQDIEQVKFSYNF
Sequence of L-lactate dehydrogenase (Plasmodium falciparum (isolate CDC / Honduras)) (Q27743 whole entry, looked up): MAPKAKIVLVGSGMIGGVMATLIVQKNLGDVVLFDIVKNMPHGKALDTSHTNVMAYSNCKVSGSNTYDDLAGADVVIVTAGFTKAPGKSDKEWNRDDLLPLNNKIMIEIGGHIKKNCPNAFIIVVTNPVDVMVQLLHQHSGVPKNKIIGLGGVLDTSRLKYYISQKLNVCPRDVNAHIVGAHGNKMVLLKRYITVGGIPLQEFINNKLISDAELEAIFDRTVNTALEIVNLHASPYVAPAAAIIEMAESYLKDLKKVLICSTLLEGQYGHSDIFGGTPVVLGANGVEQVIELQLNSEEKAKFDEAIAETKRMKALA
Sequence of Protein kinase 7 (PK7), Plasmodium falciparum 3D7 (PF3D7_0213400) (Q7YTF7 1-343): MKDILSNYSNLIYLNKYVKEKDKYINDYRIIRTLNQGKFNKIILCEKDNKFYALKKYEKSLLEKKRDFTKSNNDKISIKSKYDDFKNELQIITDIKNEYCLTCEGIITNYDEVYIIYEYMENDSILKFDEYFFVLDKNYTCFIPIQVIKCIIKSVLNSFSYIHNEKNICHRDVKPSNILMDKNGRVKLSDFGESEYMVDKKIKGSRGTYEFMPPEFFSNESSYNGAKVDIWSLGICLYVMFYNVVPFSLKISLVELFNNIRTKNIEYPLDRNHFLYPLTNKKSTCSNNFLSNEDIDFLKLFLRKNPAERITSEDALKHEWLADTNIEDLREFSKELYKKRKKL
Sequence of Calcium-dependent protein kinase 1 (Plasmodium falciparum (isolate 3D7)) (P62344 whole entry, looked up): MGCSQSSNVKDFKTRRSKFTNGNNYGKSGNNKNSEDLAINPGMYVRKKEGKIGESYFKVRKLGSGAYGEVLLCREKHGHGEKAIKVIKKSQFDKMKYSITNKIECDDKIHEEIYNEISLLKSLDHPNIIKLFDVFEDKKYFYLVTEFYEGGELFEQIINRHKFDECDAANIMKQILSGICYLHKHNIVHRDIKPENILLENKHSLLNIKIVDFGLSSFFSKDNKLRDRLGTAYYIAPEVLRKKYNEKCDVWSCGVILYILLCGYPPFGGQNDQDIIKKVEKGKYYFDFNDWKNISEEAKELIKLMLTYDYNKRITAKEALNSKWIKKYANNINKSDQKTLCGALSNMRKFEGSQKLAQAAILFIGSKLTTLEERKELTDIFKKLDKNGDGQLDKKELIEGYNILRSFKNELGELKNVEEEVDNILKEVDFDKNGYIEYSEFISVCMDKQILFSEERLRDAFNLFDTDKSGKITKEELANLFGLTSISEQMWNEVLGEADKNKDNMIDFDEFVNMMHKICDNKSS

For `Cc1cccc2[nH]c(-c3cccc(-c4ccc(NC(=O)N[C@@H]5C[C@H]5c5ccccc5)cc4)c3)nc12`, the figures for the growth inhibition in test [1] and in test [4] were 49% and 98% (active), respectively. Also, the inhibition was 25% in test [2] and 6% in test [3]. For the same molecule, the outcome in test [5], in test [6], in test [7] and in test [8] was inactive.
Turning to `Cc1ccc(C(=O)Cn2nc(-c3ccc(C)c(S(=O)(=O)N4CCCCC4)c3)ccc2=O)cc1`, the growth inhibition is 76% (active) in test [1] and 99% (active) in test [4]. Also, the inhibition in test [2] was 6%; in test [3] it was -5%. Besides, the result in test [5], in test [6], in test [7] and in test [8] was inactive.
On to `CCOc1cc(C(=O)NCCCN2CCCCC2C)ccc1-c1nc2ccc(Cl)cc2[nH]1` (stereo not given), for which the growth inhibition in test [1] was 0%; in test [4], 89% (active). Also, the results for the inhibition in test [2] and in test [3] were 2% and -2%, respectively. Also, the result in test [5], in test [6], in test [7] and in test [8] was inactive.
For the molecule `CC(C)CNCc1ccc(-c2ccccc2CNC2CCN(Cc3ccccc3)CC2)cc1`, the growth inhibition in test [1] is 41%; in test [4] it was 101% (active). Moreover, the inhibition in test [2] is 28%; in test [3], -3%. For the same molecule, the outcome in test [5], in test [6], in test [7] and in test [8] was inactive.
For `CC(C)CSc1cc(C(=O)Nc2cc(Cl)ccc2O)ccn1`, the values for the growth inhibition in test [1] and in test [4] were 34% and 100% (active), respectively. Besides, the values for the inhibition in test [2] and in test [3] were 36% and -2%, respectively. In addition, the result in test [5], in test [6], in test [7] and in test [8] was inactive.
Take `CC(C)(C)C(=O)N1CCN(c2ccc([N+](=O)[O-])c(NC3CC3)c2)CC1`: the growth inhibition in test [1] is 97% (active); in test [4], 95% (active). Moreover, the inhibition in test [2] was 8%; in test [3], 3%. For the same molecule, the result in test [5], in test [6], in test [7] and in test [8] was inactive.
For the molecule `COc1cc(C)ccc1S(=O)(=O)N1CCCCC(c2ccc(C(F)(F)F)cc2)=N1`, the growth inhibition is 89% (active) in test [1] and 92% (active) in test [4]. Besides, the inhibition was 16% in test [2] and -1% in test [3]. For the same molecule, the outcome in test [5], in test [6], in test [7] and in test [8] was inactive.
For the molecule `COc1ccc(CN2CCCN(Cc3ccc(C(=O)Nc4ccc(Cl)cc4)cc3)CC2)cc1`, the growth inhibition was 3% in test [1] and 91% (active) in test [4]. Moreover, the inhibition in test [2] was 46%; in test [3], 0%. In addition, the outcome in test [5], in test [6], in test [7] and in test [8] was inactive.
Take `Cc1ccc(CCNCC(O)c2cccc(C(F)(F)F)c2)cc1` (stereo not given): the values for the growth inhibition in test [1] and in test [4] were 83% (active) and 94% (active), respectively. In addition, the figures for the inhibition in test [2] and in test [3] were -3% and 0%, respectively. In addition, the result in test [5], in test [6], in test [7] and in test [8] was inactive.
Turning to `Cc1nc(N)nc(N)c1CCCOc1ccccc1Br`, the growth inhibition is 5% in test [1] and 97% (active) in test [4]. The inhibition is 53% (active) in test [2] and 5% in test [3]. Also, the outcome in test [5], in test [6], in test [7] and in test [8] was inactive.
For the molecule `CC(C)NCc1cccc(-c2cccc(NC(=O)c3cccc(Cl)c3)c2)c1`, the growth inhibition in test [1] is 38%; in test [4], 98% (active). In addition, the inhibition in test [2] was 36%; in test [3], -10%. Also, the outcome in test [5], in test [6], in test [7] and in test [8] was inactive.
With `Cc1nc(-c2nc(NCc3ccccn3)ncc2-c2ccsc2)sc1C`, the growth inhibition in test [1] is 87% (active); in test [4], 92% (active). Further, the inhibition is -2% in test [2] and 4% in test [3]. The result in test [5], in test [6], in test [7] and in test [8] was inactive.
In the case of `CN1CCCC(CN2CCN(Cc3ccc(-c4ccc(-c5nc6ccc(F)cc6[nH]5)cc4)cc3)CC2)C1` (stereo not given), the growth inhibition in test [1] was 98% (active); in test [4], 100% (active). Further, the results for the inhibition in test [2] and in test [3] were 90% (active) and -1%, respectively. The result in test [5], in test [6], in test [7] and in test [8] was inactive.
Take `COc1cc(CNCCCNc2nc3ncccc3[nH]2)c2[nH]cc(Br)c2c1`: the results for the growth inhibition in test [1] and in test [4] were 3% and 92% (active), respectively. Also, the inhibition in test [2] was 12%; in test [3], 8%. For the same molecule, the outcome in test [5], in test [6], in test [7] and in test [8] was inactive.
With `O=C(Nc1cccc(CN2CCCN(Cc3cccc(F)c3)CC2)c1)c1ccc(Cl)c(Cl)c1`, the growth inhibition in test [1] is 6%; in test [4], 85% (active). For the same molecule, the inhibition in test [2] was 28%; in test [3], -1%. Also, the result in test [5], in test [6], in test [7] and in test [8] was inactive.
For the molecule `COc1ccc(CCNc2ccnc3cc(Cl)ccc23)cc1OC`, the growth inhibition in test [1] is 92% (active); in test [4] it was 101% (active). Also, the inhibition in test [2] was 4%; in test [3] it was -7%. Besides, the result in test [5], in test [6], in test [7] and in test [8] was inactive.
Regarding `CC(=O)N[C@H](C(=O)Nc1ccc(-c2ccc(-c3nc4ccc(C(F)(F)F)cc4[nH]3)cc2)cc1)C(C)C`, the growth inhibition is 76% (active) in test [1] and 88% (active) in test [4]. For the same molecule, the inhibition is 24% in test [2] and 7% in test [3]. The outcome in test [5], in test [6], in test [7] and in test [8] was inactive.
On to `Cc1cccc2[nH]c(-c3ccc(-c4ccc(NC(=O)NCc5cccc(F)c5)cc4)s3)nc12`, for which the growth inhibition in test [1] is 43%; in test [4], 101% (active). Also, the inhibition was 70% (active) in test [2] and -6% in test [3]. In addition, the outcome in test [5], in test [6], in test [7] and in test [8] was inactive.
Regarding `COCCN1CCN(Cc2cccc(-c3ccc(-c4nc5ccccc5[nH]4)cc3)c2)CC1`, the figures for the growth inhibition in test [1] and in test [4] were 50% (active) and 100% (active), respectively. Moreover, the inhibition in test [2] is 9%; in test [3], 1%. Besides, the outcome in test [5], in test [6], in test [7] and in test [8] was inactive.
With `COc1ccc(CN2CCCC(N3CC4(OC3=O)c3ccccc3-c3ccccc34)C2)c(O)c1` (stereo not given), the figures for the growth inhibition in test [1] and in test [4] were 34% and 92% (active), respectively. In addition, the inhibition was 14% in test [2] and 7% in test [3]. Also, the result in test [5], in test [6], in test [7] and in test [8] was inactive.
